# Counter-ions that a name gives are not always drawn.
# Tested on: Saccharomyces cerevisiae BY4741 SeMeCo community
# Assay: z-score of subpopulation abundance vs DMSO median, subpopulation auxotrophic for U; higher = larger share of this subpopulation than in DMSO controls
# Details: 10 µM; 24 h; SM minimal medium; subpopulation (auxotrophy): U
# Procedure: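 Fluorescent four-plasmid SeMeCo (self-establishing metabolically cooperating S. cerevisiae BY4741 community; plasmids pH-mRuby2, pL-mWasabi, pU-eCFP, pM-TagRFP657) was grown 24 h in minimal SM medium with each Selleck FDA-approved drug at 10 µM in 384-well plates. Cells were fixed and imaged by high-content confocal microscopy. For each auxotrophic subpopulation (and the prototroph), a z-score gives the deviation from the DMSO vehicle-control population median.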
row,SMILES,z-score of subpopulation abundance
1,CCN(C)C(=O)Oc1cccc([C@H](C)N(C)C)c1 [Rivastigmine Tartrate],-0.19
2,CC[C@@]1(O)C(=O)OCc2c1cc1n(c2=O)Cc2cc3ccccc3nc2-1 [Camptothecin],-0.45
3,CC1(C)SC2C(N)C(=O)N2C1C(=O)O (centres undefined) [6-Aminopenicillanic acid],0.1
4,CN(C)C(=O)Oc1ccc[n+](C)c1 [Pyridostigmine Bromide],0.29
5,O=c1cccc2n1C[C@@H]1CNC[C@H]2C1 [Cytisine],-0.25
6,COc1ccc(C(CN(C)C)C2(O)CCCCC2)cc1 (centres undefined) [Venlafaxine HCl],-0.58
7,CCCCCCCCCCCCCCCC[n+]1ccccc1 [Cetylpyridinium Chloride],1.27
8,COc1ccc(C(CN(C)C)C2(O)CCCCC2)cc1 (centres undefined) [Venlafaxine],0.93
9,COc1ccc(C=O)cc1 [p-Anisaldehyde],-0.66
10,CCN1CC2(OC(=O)c3ccccc3NC(C)=O)CCC(OC)C34C1C(CC23)C1(O)CC(OC)C2CC4C1(O)C2OC (centres undefined) [Lappaconitine],-0.25
11,CC(NC(C)(C)C)C(=O)c1cccc(Cl)c1 (centres undefined) [Amfebutamone (Bupropion) HCl],0.11
12,CN1[C@@H]2C[C@@H](OC(=O)[C@H](CO)c3ccccc3)C[C@H]1[C@@H]1O[C@@H]12 [Scopolamine HBr],0.09
13,CN1[C@@H]2CC[C@H]1C[C@@H](OC(=O)[C@H](CO)c1ccccc1)C2 [Hyoscyamine],0.23
14,COc1ccc2c3c([nH]c2c1)C(C)=NCC3 [Harmaline],-8.11
15,"NCC(O)c1ccc(O)cc1 (racemic) [(+,-)-Octopamine HCl]",0.08
16,CN1[C@@H]2C[C@@H](OC(=O)[C@H](CO)c3ccccc3)C[C@H]1[C@@H]1O[C@@H]12 [Scopolamine HBr trihydrate],0.18
17,CC[C@H]1[C@@H]2C[C@H]3[C@@H]4N(C)c5ccccc5[C@]45C[C@@H]([C@@H]2[C@H]5O)N3[C@@H]1O [Ajmaline],0.29

row,SMILES,z-score of subpopulation abundance
1,Cc1cc(C(C#N)c2ccc(Cl)cc2)c(Cl)cc1NC(=O)c1cc(I)cc(I)c1O (centres undefined) [Closantel],-0.26
2,CN[C@@H]1[C@@H](O)[C@@H](O[C@@H]2[C@@H](O)[C@H](O[C@H]3O[C@H](CN)CC[C@H]3N)[C@@H](N)C[C@H]2N)OC[C@]1(C)O.CN[C@@H]1[C@@H](O)[C@@H](O[C@@H]2[C@@H](O)[C@H](O[C@H]3O[C@H]([C@@H](C)N)CC[C@H]3N)[C@@H](N)C[C@H]2N)OC[C@]1(C)O.CN[C@@H]1[C@@H](O)[C@@H](O[C@@H]2[C@@H](O)[C@H](O[C@H]3O[C@H]([C@@H](C)NC)CC[C@H]3N)[C@@H](N)C[C@H]2N)OC[C@]1(C)O [Gentamicin Sulfate],0.09
3,NCCc1c[nH]c2ccc(O)cc12 [Serotonin HCl],0.33
4,CN(C)[C@@H]1C(=O)C(C(N)=O)=C(O)[C@@]2(O)C(=O)C3=C(O)c4c(O)ccc(Cl)c4[C@@](C)(O)[C@H]3C[C@@H]12 [Chlortetracycline HCl],0.25
5,CN(C)[C@@H]1C(=O)C(C(N)=O)=C(O)[C@@]2(O)C(=O)C3=C(O)c4c(O)cccc4[C@@](C)(O)[C@H]3C[C@@H]12 [Tetracycline HCl],0.13
6,COC(=O)C1=CCCN(C)C1 [Arecoline HBr],-0.09
7,Nc1ccncc1 [4-Aminopyridine],-0.8
8,C[N+](C)(C)CCCCCCCCCC[N+](C)(C)C [Decamethonium Bromide],0.01
9,C[C@H]1O[C@H](O[C@H]2[C@H](O)[C@@H](O)[C@@H](O)[C@H](O)[C@@H]2O)[C@@H](N)C[C@@H]1NC(=N)C(=O)O [Kasugamycin hydrochloride],-0.23
10,C=CN1CCCC1=O.II [Povidone iodine],0.2
11,CNC1CC(N)C(O)C(OC2OC(CO)C(O)C3OC4(OC(C(N)CO)C(O)C(O)C4O)OC23)C1O (centres undefined) [Hygromycin B],0.58
12,CC(=O)OCC1=C(C(=O)O)N2C(=O)C(N)C2SC1 (centres undefined) [7-Aminocephalosporanic acid],0.52
13,C=CCN1C[C@H](C(=O)N(CCCN(C)C)C(=O)NCC)C[C@@H]2c3cccc4[nH]cc(c34)C[C@H]21 [Cabergoline],1.05
14,CN1[C@@H]2CC[C@H]1C[C@@H](OC(=O)C(CO)c1ccccc1)C2 (some centres undefined) [Atropine sulfate monohydrate],0.96
15,CN[C@@H]1[C@@H](O)[C@@H](O[C@@H]2[C@@H](O)[C@H](O[C@H]3O[C@H]([C@@H](C)O)[C@@H](O)[C@H](O)[C@H]3N)[C@@H](N)C[C@H]2N)OC[C@]1(C)O [Geneticin (G418 Sulfate)],-0.18
16,CCN(C)C(=O)Oc1cccc([C@H](C)N(C)C)c1 [Rivastigmine],-0.07
17,CC(C)=CCOc1c2occc2cc2ccc(=O)oc12 [Imperatorin],0.23

# — the supplement of paper PMC8975748
